Reference: PubChem BioAssay AID778 (Sanford-Burnham Center for Chemical Genomics, 2007)
Hit rate of the full screen: of about 96,000 compounds, about 20,000 (21%) were called active.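 How the source made its calls: active means CYP2C19 inhibition above a set limit at 5 µM in the primary screen (cut at about 50% in these data); inactive means the rest.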 The list is a sample of the results.

Biological target: Cytochrome P450 2C19 (Homo sapiens) (UniProt P33261)
Assay: blockers of cytochrome P450 2C19 activity – biochemical, luminescence, ADME assay, primary screen (AID 778);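 further: plate controls were negative control wells for no effect and 2.5 mM tranylcypromine positive control for full effect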
Conditions: CYP2C19 Supersomes, luciferin-H EGE luminescence, 30 min; at 5 µM; stronger effect = higher value

Sequence of Cytochrome P450 2C19 (Homo sapiens) (P33261 whole entry, looked up): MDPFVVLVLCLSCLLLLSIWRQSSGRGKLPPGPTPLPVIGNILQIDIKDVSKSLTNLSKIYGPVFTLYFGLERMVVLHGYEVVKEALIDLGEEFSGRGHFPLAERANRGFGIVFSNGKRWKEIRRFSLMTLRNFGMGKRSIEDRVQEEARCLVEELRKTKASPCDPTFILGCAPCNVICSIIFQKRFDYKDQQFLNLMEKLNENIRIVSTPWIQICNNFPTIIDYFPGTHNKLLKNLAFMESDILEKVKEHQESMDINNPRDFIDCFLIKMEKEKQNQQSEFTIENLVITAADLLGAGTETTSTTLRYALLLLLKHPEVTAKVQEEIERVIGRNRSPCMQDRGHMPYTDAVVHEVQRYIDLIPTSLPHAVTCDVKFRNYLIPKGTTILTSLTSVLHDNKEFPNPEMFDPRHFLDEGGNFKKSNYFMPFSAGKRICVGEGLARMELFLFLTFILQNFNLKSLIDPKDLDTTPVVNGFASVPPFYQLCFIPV

inhibition, inactive:
COCCNC(=O)c1snc2ccc(Cl)cc12 -5.7%
O=C(CNCCO)NC12CC3CC(CC(C3)C1)C2 0.8%
COc1cc(Br)cc(/C=N/c2ncn[nH]2)c1O 0.3%
CCCCNC(=O)C1CCCNC1=O (centres undefined) -19%
O=C(c1ccc(Cl)c(Cl)c1)N1CCCC1 15.1%
O=C1NC2(CCCCC2)N=C1c1ccccc1 25%
CC(C)(C)NC(=O)COc1ccc(CNc2ccc3[nH]c(=O)[nH]c3c2)cc1 11.8%
Cc1cccc(N2CCN(C(c3ccccc3)c3nnnn3CC3CCCO3)CC2)c1C (centres undefined) 12.7%
CCCCSc1nc2c(c(=O)n1CC)SC(C)C2 (centres undefined) 42%
Cc1noc(C)c1CSCC(=O)Nc1nc2ccc(Oc3ccccc3)cc2s1 40.8%
N=c1c2c(-c3ccccc3)c(-c3ccccc3)oc2ncn1Cc1ccco1 19.1%
O=C(NC1CCCCC1)C1c2ccccc2C(=O)N1Cc1ccco1 (centres undefined) 12.4%
CC1CCCC(C)N1CCCNC(=O)c1cc2c(=O)n(C)c3ccccc3c2n1C (centres undefined) -9.2%
CCOc1cc(N2CCOCC2)c(OCC)cc1NC(=O)COC(=O)[C@H](Cc1c[nH]c2ccccc12)NC(C)=O -4.2%
COc1cccc(N2CCN(C3CC(=O)N(c4ccc(Cl)cc4)C3=O)CC2)c1 (centres undefined) -17.1%
Cn1c2c(c(=O)n(C)c1=O)C(c1cccc([N+](=O)[O-])c1)Nc1ccccc1O2 (centres undefined) 18.9%
N#C/C(=C/c1ccc(Cl)cc1)NC(=O)c1ccccc1 3.3%
O=S(=O)(c1cccc2nonc12)N1CCN(c2cccc(Cl)c2)CC1 1.5%
COC(=O)C1C(=O)NCC1c1ccc(OC)cc1 (centres undefined) 13.7%
CCOc1ccc(NC(=O)C2CC(=O)N=C(N)S2)cc1 (centres undefined) -0.4%
COC(=O)c1ccc(Oc2nc(Nc3ccc(F)cc3)nc(N3CCCC3)n2)cc1 32.3%
O=C(c1cccc(F)c1)N1CCN(c2ccc([N+](=O)[O-])c(N3CCCCC3)c2)CC1 49%
Cc1cc(C)c(OCC(=O)N/N=C/c2ccco2)c(C)c1 41.2%
Cc1noc(C)c1S(=O)(=O)NCCc1ccc(S(N)(=O)=O)cc1 -13.5%
CCCC(=O)N1c2ccccc2NC2=C(C(=O)CCC2)C1c1ccc(F)cc1 (centres undefined) 48.1%
O=C(/C=C/c1ccccc1)c1ccoc1 35%
CC(C)(C)OC(=O)c1c(N)n(CCCN2CCCC2=O)c2nc3ccccc3nc12 -3.9%
Fc1ccc(N2N=C(c3cccs3)CC2c2ccco2)c(F)c1 (centres undefined) 2.3%
Cc1nnc(C)n1/N=C/c1ccc(C(C)C)cc1 10.5%
Cn1c(=O)[nH]c(=O)c2c1nc(CN(Cc1ccccc1)Cc1ccccc1)n2CCN1CCOCC1 14.9%
COC(=O)c1cc(OC)c(OC)cc1NC(=O)CSc1ccc(C)cc1 29.5%
O=C(NC12CC3CC(CC(C3)C1)C2)N1CCCC(CO)C1 (centres undefined) 6.5%
Cc1cc(NC(=O)c2cc(-c3cccs3)on2)nn1Cc1ccc(Cl)cc1 2%
COc1ccc(C(=O)N(Cc2ccc(N(C)C)cc2)C2CCS(=O)(=O)C2)cc1 (centres undefined) 8.9%
COC(=O)c1cc(S(=O)(=O)NC2CCN(Cc3ccccc3)CC2)cn1C 0.8%
CCOC(=O)c1nc(Nc2ccc(C(=O)OC)cc2)c2ccccc2n1 49.1%
COc1ccc(S(=O)(=O)N2CCC(C(=O)N3CCOCC3)CC2)cc1OC 7.3%
CCC(C(=O)Nc1ncccn1)(C(F)(F)F)C(F)(F)F -8.1%
C[N+]1(CCNC(=O)/C=N/O)CCCCC1 3.7%
CCC(C)NC(=O)C1CCC(=O)N1Cc1ccc(C)cc1 (centres undefined) 28.1%
CN(Cc1ccccc1)Cc1ccccc1F 44.7%
COC(=O)N1CN(C(=O)OC)CN(C(=O)OC)C1 -10.2%
Cn1c(=O)n(C)c2cc(C(=O)Nc3ccc4c(c3)OCO4)ccc21 -13.9%
O=C(COc1ccc(Cl)cc1)NCCC1=CCCCC1 26.8%
CCCOC(=O)Cc1c(O)c2ccccc2[nH]c1=O -12.3%
NC(=O)c1ncc(C(F)(F)F)cc1Oc1ccc(F)cc1 31.9%
O=C(c1ccco1)N1CCN(C(=O)C2CCCN(S(=O)(=O)c3cccc4nsnc34)C2)CC1 (centres undefined) 1.6%
C#CC(C)(C)NC(=O)CSc1nc2c(c(=O)n(C)c(=O)n2C)n1CCCC -7.1%
c1ccc2c(CNn3cnnc3)cccc2c1 26.1%
CCOc1ccc(/C(O)=C2/C(=O)C(=O)N(Cc3cccnc3)C2c2ccc(N(C)C)cc2)c(C)c1 (centres undefined) 3.8%
CCOc1ccc(N(CC(=O)NCc2ccc(OC)cc2)S(=O)(=O)c2c(C)noc2C)cc1 15.3%
COC(=O)/C=C/C(=O)NCc1ccco1 -5.7%
Cc1nn(-c2ccccc2)c(Cl)c1C(=O)Nc1ccccc1 39.2%
N/C(=N\c1nc2ccccc2o1)NC(=O)C(Cc1ccccc1)N1C(=O)c2ccccc2C1=O (centres undefined) 35.9%
Cc1cc(N(C)C)cc(C)[n+]1[O-] -6.3%
O=C(Nc1ccc(S(=O)(=O)N2CCc3ccccc3C2)cc1)c1ccccc1 0.3%
O=C(NCc1ccco1)c1sc2cccc(F)c2c1Cl -8.9%
Cc1nnc(NC(=O)CSc2nc(C3CCCCC3)nc3ccccc23)s1 -1.4%
CCCc1nc(SCC(=O)Nc2ccccc2OC)c2c(=O)n(C)c(=O)n(C)c2n1 41%
Cc1ccc2nc(SC(C)C(=O)NCc3ccco3)[nH]c2c1 (centres undefined) 19.9%
N#Cc1cccc(CSc2nnc(CCCO)n2-c2ccccc2)c1 8.4%
O=C(Nc1cnccn1)c1cccnc1 -4.8%
O=C(CN1CCSCC1)N/N=C/c1ccc(F)cc1F 3.1%
CC(C)Oc1ccc(C(=O)Nc2cc(=O)n(C)c(=O)n2C)cc1 12.2%
CCOC(=O)c1cc2ccccc2nc1C 12.8%
Cc1nc2cc(-c3ccc(F)cc3)nn2c(N2CCOCC2)c1C 5.1%
CN1/C(=C\C(=O)c2oc3ccccc3c2N)C(C)(C)c2ccccc21 47.9%
COc1ccc(C(C)=O)cc1COC(=O)Cn1cnc2ccccc2c1=O 28.2%
CCC(=O)Nc1ccc(C(=O)CSc2nnc(CNc3ccc(Cl)cc3)o2)cc1OC 11%
O=C(Oc1ccccc1)Oc1ccc2c(c1)oc(=O)c1ccccc12 -10.9%
COC(=O)c1ccc(CSc2nc3cc(Cl)ccc3o2)cc1 -5.7%
Cc1ccn2cc(C(=O)NC3CCN(Cc4ccccc4)CC3)nc2c1 11.4%
COc1ccc2c(Cl)c(C(=O)NCc3ccco3)sc2c1 18.6%
CC(C)OC(=O)CN1C(=O)c2ccccc2C1=O 24%
CC1(C)Cc2cccc(OCC(N)=O)c2O1 -16.5%
CCOc1ccccc1C1CC(c2ccccc2)Nc2nc(N)nn21 (centres undefined) 44.9%
O=C(Nc1ccccc1Cl)N1CCN(c2ccc3nncn3n2)CC1 24.1%
CCn1c(C)nc2c1C(=O)c1ccccc1C2=O -8.5%
O=C(NC1CCCCC1)n1c(=O)oc2cc(S(=O)(=O)N3CCCCC3)ccc21 6.9%
Cc1noc(NS(=O)(=O)c2ccc(NC(=O)C34CCC(CC3)C4)cc2)c1C -12.3%
CC(C)(C)c1ccc(C(=O)NNC(=O)Cc2ccccc2)cc1 23.9%

inhibition, active:
O=C(c1cccs1)N1CCN(Cc2ccc3c(c2)OCO3)CC1 56.9%
COc1ccc2nc(SCC(=O)Nc3c(C)cc(C)cc3C)[nH]c2c1 64.3%
Fc1ccc2[nH]c3c(N4CCSCC4)ncnc3c2c1 58.5%
COc1ccc(-n2nc3c(c2NC(=O)Cc2cccc(C)c2)CS(=O)C3)cc1 (centres undefined) 76.9%
CCCCCC(=O)Nc1ccc2oc(-c3ccncc3)nc2c1 77.7%
Cc1noc(C)c1S(=O)(=O)N(CC(=O)Nc1ccc2c(c1)OCCO2)c1ccc(C(C)C)cc1 55.8%
O=C1CCc2cc(S(=O)(=O)N3CCC(C(=O)NCc4ccccc4Cl)CC3)ccc2N1 88.6%
CN(CCCC(=O)Nc1nccs1)S(=O)(=O)c1ccc(Cl)cc1 51%
Cc1cc(C)c(C)c(S(=O)(=O)Nc2ccc(O)cc2)c1C 50.9%
O=C(Nc1ccccc1)N1CCN(Cc2ccccc2)CC1 76.7%
CCCn1c(C)cc(C(=O)COC(=O)c2c(C)nn(-c3ccccc3)c2C)c1C 88.6%
Fc1ccc(Cn2nnnc2C(c2cccs2)N2CCCCCC2)cc1 (centres undefined) 96%
COc1ccc(N2CCN(C(c3cc4ccc(C)cc4[nH]c3=O)c3nnnn3C3CCCC3)CC2)cc1 (centres undefined) 54.4%
COc1cc(C2C3C(=O)N(c4ccccc4)C(=O)C3ON2c2ccccc2)ccc1O (centres undefined) 58.5%
O=C(CC(NS(=O)(=O)c1ccc(Cl)cc1)c1ccco1)NC1CCCC1 (centres undefined) 62.5%
C#CCN(N(C)c1ncc(C(F)(F)F)cc1Cl)S(=O)(=O)c1ccc2ccccc2c1 94.5%
CCn1cc(C(=O)NCc2ccc(OC)cc2OC)c(=O)c2ccc(C)nc21 66.3%
O=C(CCN1c2ccccc2Sc2ccccc21)Nc1ccccc1 80.2%
